The target in test [1] is Endonuclease 4 (Escherichia coli (strain K12)) (UniProt P0A6C1). The test can be described thus: Counterscreen for APE1 Inhibitors: qHTS Validation Assay for Inhibitors of Endonuclease IV (AID 1708). The procedure, abridged: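 2 nM enzyme was preincubated with compounds for 15 min at room temperature in 50 mM Tris-HCl pH 7.5, 50 mM NaCl, 2 mM MgCl2, 1 mM DTT, 0.01% Tween-20. 50 nM THF-abasic TAMRA/BHQ-2 duplex substrate started the reaction.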

Test [2] in a line: qHTS for differential inhibitors of proliferation of Plasmodium falciparum line 7G8 (AID 1815).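 Also: potency is read from the fitted curve at half-maximal effect; parasite growth measured after three days of incubation.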 In general terms: In qHTS, concentration-response curves come from the screen itself.
Test [3] in a line: qHTS for differential inhibitors of proliferation of Plasmodium falciparum line GB4 (AID 1816).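 Also: potency is read from the fitted curve at half-maximal effect; parasite growth measured after 72 h incubation.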 To be noted: Potency: Plasmodium falciparum GB4 proliferation inhibition.
Test [4] is described as follows: qHTS for differential inhibitors of proliferation of Plasmodium falciparum line 3D7 (AID 1876). Also: potency is read from the fitted curve at half-maximal effect.
A short description of test [5]: qHTS for differential inhibitors of proliferation of Plasmodium falciparum line D10 (AID 1877).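 Also: potency is read from the fitted curve at half-maximal effect; parasites grown with compound for 72 h before DNA staining.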
A short description of test [6]: qHTS for differential inhibitors of proliferation of Plasmodium falciparum line Dd2 (AID 1882).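 Also: series mostly up to about 29 µM; compound exposure of 72 h on infected erythrocytes; nearly all actives have a fitted effect of over 65% in size.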 Conditions: Potency: Plasmodium falciparum Dd2 proliferation inhibition. The procedure, abridged: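 SYBR Green I DNA fluorescence read-out, ex 485/em 535 nm. Signals were normalized to 0.29 uM artemisinin and DMSO wells, then corrected using vehicle-only plates flanking each stack. Parasite growth ran 72 h in erythrocytes before lysis.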

Test [7] in a line: qHTS for differential inhibitors of proliferation of Plasmodium falciparum line W2 (AID 1883).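 Also: potency is read from the fitted curve at half-maximal effect; parasites grown with compound for 72 h before lysis and staining.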 Conditions: Potency: Plasmodium falciparum W2 proliferation inhibition.
Test [8] in a line: qHTS for differential inhibitors of proliferation of Plasmodium falciparum line HB3 (AID 1886).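 Also: potency is read from the fitted curve at half-maximal effect; parasites grown with compound for 72 h before SYBR Green readout.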 To be noted: Potency: Plasmodium falciparum HB3 proliferation inhibition.
Test [9] concerns the target ATP-dependent DNA helicase Q1 (Homo sapiens) (UniProt P46063). The test can be described thus: qHTS Validation Assay for Inhibitors of RecQ-Like Dna Helicase 1 (RECQ1) (AID 2353). The procedure, abridged: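 50 nM RECQ1T1 preincubated 15 min with compound in Tris pH 8.0 buffer with MgCl2, DTT, Tween-20 and 2.5 ug/ml poly(dI-dC); started with 200 nM TAMRA/BHQ-2 forked duplex and 2 mM ATP. Unwinding read as fluorescence (525/598 nm), two reads 2 h apart.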

Test [10] is described as follows: Validation screen for small molecules that induce DNA re-replication in MCF 10A normal breast cells (AID 463097). Also: nearly all actives have a fitted effect of over 60% in size. The procedure, abridged:
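Image-based qHTS: normal breast cells are incubated with compound for 48 hr, stained with Hoechst, and scanned for total nuclear fluorescence. Compounds raising the fraction of nuclei with elevated DNA content count as re-replication inducers.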

The nature of test [11]: Quantitative high throughput screen for delayed death inhibitors of the malarial parasite plastid, 96 hour incubation (AID 488745). Also: potency is read from the fitted curve at half-maximal effect; nearly all actives have a fitted effect of over 70% in size. The procedure, abridged:
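P. falciparum carrying an integrated firefly luciferase reporter, grown in erythrocytes (2% hematocrit, 0.1% parasitemia final) in RPMI 1640/0.5% Albumax, was exposed to compound for 96 h (two generations) at 37 C, 5% CO2. Luminescence decrease indicated growth inhibition.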

Test [12] in a line: Quantitative high throughput screen for delayed death inhibitors of the malarial parasite plastid, 48 hour incubation (AID 488752). Also: potency is read from the fitted curve at half-maximal effect; nearly all actives have a fitted effect of over 65% in size. The procedure, abridged: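 Erythrocytes infected with P. falciparum carrying an integrated firefly luciferase reporter (2% hematocrit, 0.1% parasitemia final) were exposed to compounds in RPMI 1640/0.5% Albumax for 48 h at 37 C, 5% CO2. Growth inhibition was scored as reduced luminescence.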

The target in test [13] is M-phase phosphoprotein 8 (Homo sapiens) (UniProt Q99549). The test is described as follows: qHTS Validation Assay for Inhibitors for MPP8 Chromodomain Interactions with Methylated Histone Tails (AID 488949).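 Also: 50 nM MPP8 with 50 nM peptide preformed then compounds added for 30 min; AlphaScreen signal from MPP8 chromodomain bound to biotinylated H3K9me3 peptide; top concentration of the series differs between compounds; nearly all actives have a fitted effect of over 55% in size.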 The procedure, abridged: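 50 nM MPP8 + 50 nM b-H3K9me3 peptide, PBS pH 7.4/0.01% Tween-20, 30 min RT; + cpd 30 min RT; + AlphaScreen donor/Ni-chelate acceptor beads 10 ug/mL final, 30 min dark; luminescence read.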
M-phase phosphoprotein 8 (Homo sapiens), sequence (Q99549 whole entry, looked up): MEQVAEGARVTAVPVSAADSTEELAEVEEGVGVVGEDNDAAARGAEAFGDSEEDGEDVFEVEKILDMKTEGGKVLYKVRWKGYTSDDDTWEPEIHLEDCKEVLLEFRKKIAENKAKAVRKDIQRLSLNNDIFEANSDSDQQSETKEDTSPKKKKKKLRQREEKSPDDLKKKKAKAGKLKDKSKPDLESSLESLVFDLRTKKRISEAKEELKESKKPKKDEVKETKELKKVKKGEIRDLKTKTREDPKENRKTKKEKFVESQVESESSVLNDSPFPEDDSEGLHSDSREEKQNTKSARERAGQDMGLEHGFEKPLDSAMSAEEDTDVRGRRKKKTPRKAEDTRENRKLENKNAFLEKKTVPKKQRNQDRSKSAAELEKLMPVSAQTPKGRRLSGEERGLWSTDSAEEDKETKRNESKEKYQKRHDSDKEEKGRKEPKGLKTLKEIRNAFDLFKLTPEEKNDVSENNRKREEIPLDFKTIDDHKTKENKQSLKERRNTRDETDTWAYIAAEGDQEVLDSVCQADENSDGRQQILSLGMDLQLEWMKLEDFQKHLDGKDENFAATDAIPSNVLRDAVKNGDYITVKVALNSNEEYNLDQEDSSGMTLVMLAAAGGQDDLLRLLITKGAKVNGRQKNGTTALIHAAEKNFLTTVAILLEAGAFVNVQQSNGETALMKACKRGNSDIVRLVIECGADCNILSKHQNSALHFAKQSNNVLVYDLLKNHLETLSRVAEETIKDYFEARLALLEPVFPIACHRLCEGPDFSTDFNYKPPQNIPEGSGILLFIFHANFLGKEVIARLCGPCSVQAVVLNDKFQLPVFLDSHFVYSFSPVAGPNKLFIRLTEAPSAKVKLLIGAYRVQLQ

Test [14] addresses Galactokinase (Homo sapiens) (UniProt P51570). The test can be described thus: qHTS Validation Assay for Inhibitors of Human Galactokinase (GALK) (AID 493189). The procedure, abridged:
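5 nM GALK / 100 uM galactose / 35 uM ATP, 20 mM HEPES pH8.0, 5 mM MgCl2, 60 mM NaCl, 1 mM DTT, 0.01% BSA (final). RT 1 h; Kinase-Glo Plus luminescence.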

Test [15] in a line: Validation screen for small molecules that induce DNA re-replication in SW480 colon adenocarcinoma cells (AID 504364). The procedure, abridged:
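SW480 cells seeded at 250 per well were exposed to compound or DMSO for 48 hr at 37 C, 5% CO2, then stained with Hoechst for 40 min. DNA content per nucleus was imaged (405 nm ex, 500-530 nm em).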

Test [16] has as its target DNA dC->dU-editing enzyme APOBEC-3G (Homo sapiens) (UniProt Q9HC16). The test can be described thus: qHTS for inhibitors of Vif-A3G interactions: Validation (AID 588379). The procedure, abridged: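 HeLa cells stably expressing Vif and A3G-eYFP, 700 cells/well, incubated overnight at 37 deg C, then exposed to compound overnight at 37 deg C. Inhibition of Vif-mediated degradation read as increased yellow fluorescence (Ex 488/Em 500-530) by laser-scanning cytometry.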

For test [17], the system named is Zika virus NS2B-NS3 protease. The test can be described thus: Primary screen GU AMC qHTS for Zika virus inhibitors (AID 1347154). Also: nearly all actives have a fitted effect of over 70% in size. The procedure, abridged:
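Unlinked Zika NS2B hydrophilic domain/NS3 protease domain noncovalent complex (25 nM final) in 10 mM Tris-HCl pH 8.0, 0.01% Tween 20, with AMC peptide substrate. Fluorescence (ex 340, em 450 nm) change over 15 min, room temperature; percent inhibition fitted to 4-parameter Hill equation.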

Test [18] can be described thus: Primary qHTS for small molecule stabilizers of the endoplasmic reticulum resident proteome: Secreted ER Calcium Modulated Protein (SERCaMP) assay (AID 1508630). The procedure, abridged:
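GLuc-SERCaMP-expressing SH-SY5Y cells, pretreated 16 h with compound, are challenged with thapsigargin to empty ER calcium stores; after 4 h, coelenterazine is added directly to the medium and luminescence is imaged.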

Inconclusive results are not listed. Activity calls are given as the source filed them. Calls follow the shape of the dose curve; as a rule, active = well fitted curve in the direction sought with a large enough effect; inconclusive = small, poorly fitted or top-dose-only effect, or another doubt; inactive = no such curve, though single readings can be large; an effect the other way counts as inactive or inconclusive.

Galactokinase (Homo sapiens), sequence (P51570 whole entry, looked up): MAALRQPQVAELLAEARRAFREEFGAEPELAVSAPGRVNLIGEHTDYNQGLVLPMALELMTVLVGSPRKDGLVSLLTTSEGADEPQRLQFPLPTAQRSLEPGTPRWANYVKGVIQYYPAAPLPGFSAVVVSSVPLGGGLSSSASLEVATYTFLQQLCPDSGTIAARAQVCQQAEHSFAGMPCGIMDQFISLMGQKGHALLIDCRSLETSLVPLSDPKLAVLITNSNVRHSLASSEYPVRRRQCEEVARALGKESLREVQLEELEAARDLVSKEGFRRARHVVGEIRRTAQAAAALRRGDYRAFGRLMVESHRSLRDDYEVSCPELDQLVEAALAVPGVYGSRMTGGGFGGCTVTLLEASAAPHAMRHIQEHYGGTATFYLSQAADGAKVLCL
DNA dC->dU-editing enzyme APOBEC-3G (Homo sapiens), sequence (Q9HC16 whole entry, looked up): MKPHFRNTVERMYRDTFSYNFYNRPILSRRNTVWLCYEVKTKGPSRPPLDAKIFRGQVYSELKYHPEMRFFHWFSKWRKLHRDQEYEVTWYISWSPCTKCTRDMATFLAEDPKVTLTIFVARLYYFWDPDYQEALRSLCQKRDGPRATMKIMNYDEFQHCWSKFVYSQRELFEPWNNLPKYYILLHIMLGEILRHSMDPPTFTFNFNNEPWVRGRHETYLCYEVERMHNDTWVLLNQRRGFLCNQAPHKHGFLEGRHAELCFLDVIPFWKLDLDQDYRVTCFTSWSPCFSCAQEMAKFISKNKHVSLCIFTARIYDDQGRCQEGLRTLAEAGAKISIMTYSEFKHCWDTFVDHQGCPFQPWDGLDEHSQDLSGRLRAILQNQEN
ATP-dependent DNA helicase Q1 (Homo sapiens), sequence (P46063 whole entry, looked up): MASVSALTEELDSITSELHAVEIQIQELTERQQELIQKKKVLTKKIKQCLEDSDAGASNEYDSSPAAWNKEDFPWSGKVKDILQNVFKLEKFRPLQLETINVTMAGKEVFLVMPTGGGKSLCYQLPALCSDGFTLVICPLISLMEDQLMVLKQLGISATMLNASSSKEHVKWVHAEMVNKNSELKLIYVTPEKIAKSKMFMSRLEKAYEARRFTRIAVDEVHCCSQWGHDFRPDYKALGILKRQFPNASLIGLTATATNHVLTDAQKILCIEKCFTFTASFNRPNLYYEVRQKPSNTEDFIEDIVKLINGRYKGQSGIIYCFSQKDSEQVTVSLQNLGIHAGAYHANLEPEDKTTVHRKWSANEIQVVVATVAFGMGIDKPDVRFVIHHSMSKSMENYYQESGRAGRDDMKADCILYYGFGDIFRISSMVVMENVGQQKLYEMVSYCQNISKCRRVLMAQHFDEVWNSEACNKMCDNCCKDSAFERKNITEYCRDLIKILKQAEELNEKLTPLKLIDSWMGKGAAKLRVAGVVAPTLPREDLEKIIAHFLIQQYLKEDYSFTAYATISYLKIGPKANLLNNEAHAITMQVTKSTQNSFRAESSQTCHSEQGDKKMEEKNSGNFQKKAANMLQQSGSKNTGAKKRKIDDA

Turning to `COc1[nH]c2ccc(F)cc2c1C(=O)OCC1CCN(CCNS(C)(=O)=O)CC1`, the Potency entry in test [1], in test [6], in test [9], in [10], in test [13] and in test [16] was “inactive” throughout. In addition, the Potency entry in [17] and in test [18] was “inactive” each time. Also, the Potency in test [2] is 7.94 µM (active); in test [3], 6.31 µM (active); in test [4] it was 7.08 µM (active); in test [5], 7.08 µM (active); in test [7], 10 µM (active); in [8] it was 5.01 µM (active). The Potency is 14.7 µM (active) in [11] and 11.7 µM (active) in test [12]. Moreover, the outcome in test [14] and in test [15] was inactive.

The record behind these values is PubChem BioAssay (NCATS).
